This is a sample that favours compounds with a hit; in the whole collection about 3% have one here.
SENP7 block: SENP7 protease inhibitors, primary screen, biochemical, luminescence, uHTS; Sentrin-specific protease 7 (Homo sapiens), Q9BQF6; recombinant SENP7, Z-RLRGG-aminoluciferin luminescence, 40 min; inhibition, % at 5 µM; hit rate 1.5% among 330,000;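 active means inhibition above about 50% at the single test dose, limit read from the data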;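 further: plate controls were DMSO with enzyme for no effect and no enzyme buffer wells for full effect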
Target sequence (Q9BQF6 706-1050 limits assumed): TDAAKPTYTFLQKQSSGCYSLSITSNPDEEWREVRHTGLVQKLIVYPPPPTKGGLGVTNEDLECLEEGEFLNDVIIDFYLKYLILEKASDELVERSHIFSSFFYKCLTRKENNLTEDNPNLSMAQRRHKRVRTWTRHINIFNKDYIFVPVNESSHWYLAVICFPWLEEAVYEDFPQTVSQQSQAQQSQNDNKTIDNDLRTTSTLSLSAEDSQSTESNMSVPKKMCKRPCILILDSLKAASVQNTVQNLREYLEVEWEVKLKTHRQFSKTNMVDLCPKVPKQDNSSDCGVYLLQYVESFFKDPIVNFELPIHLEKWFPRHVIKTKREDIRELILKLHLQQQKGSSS
SENP8 block-1: SENP8 protease inhibitors, primary screen, biochemical, luminescence; Sentrin-specific protease 8 (Homo sapiens), Q96LD8; purified SENP8, Z-RLRGG-aminoluciferin cleavage; inhibition, % at 10 µM; hit rate 1.2% among 330,000; in the data active means inhibition above about 50%
C8 TRAIL sens: viability loss with TRAIL in NB7+C8 cells, primary screen, TRAIL sensitizer project, cell-based, ATPlite luminescence. inhibition (viability loss, TRAIL sensitization), % at 10 µM. hit rate 1% among 360,000. AID 624354, 2012;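 active means compounds causing at least 50% loss of cell viability in the single-dose screen, relative to plate controls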
SENP6 inh: SENP6 protease inhibitors, primary screen, biochemical, luminescence, uHTS; inhibition, % at 10 µM; Recombinant SENP6 catalytic domain, aminoluciferin luminescence; Sentrin-specific protease 6 (Homo sapiens), Q9GZR1; hit rate 1.8% among 330,000;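 active means inhibition above about 50% at the single tested dose, limit read from the data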;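 further: plate controls were DMSO wells with enzyme for no effect and DMSO wells lacking enzyme for full effect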
SENP8 block-2: human SENP8 protease inhibitors, primary screen, biochemical, fluorescence, Nedd8 protein substrate, uHTS. inhibition, % at 20 µM. AID 602440, 2012. hit rate 0.64% among 360,000. recombinant SENP8. Sentrin-specific protease 8 (Homo sapiens), Q96LD8; in the data active means inhibition mostly above about 40%, no sharp cut-off; inactive means mostly below about 27%
PPC-1+TRAIL kill: compounds killing PPC-1 cancer cells with TRAIL present, primary screen, TRAIL potentiator project, ATPLite luminescence, uHTS; PPC-1 cells + TRAIL, ATPLite viability luminescence; cell killing (% activity), % at 4 µM or 5 µM; hit rate 0.41% among 220,000;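 active means cell killing above 50% in the first pass at 4 µM, then a duplicate retest at 5 µM averaging 50% or more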;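 further: plate controls were cells with TRAIL plus DMSO for no effect and medium-only wells lacking cells for full effect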
SENP8 conf: SENP8 protease inhibitors, retest, confirmation, biochemical, luminescence, single concentration | AID 488912, 2010 | shares compounds with SENP7 block | inhibition, % at 12.5 µM | Recombinant SENP8, Z-RLRGG-aminoluciferin luminescence, 60 min | hit rate 40% among 6,200;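 active means mean inhibition across replicates above about 50%, limit read from the data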
SENP6 conf: SENP6 protease inhibitors, confirmation, biochemical, luminescence, single concentration. shares compounds with SENP7 block. hit rate 58% among 6,200. recombinant SENP6, Z-RLRGG-aminoluciferin luminescence. inhibition, % at 12.5 µM
SENP7 confirm: SENP7 protease inhibitors, retest, confirmation, biochemical, luminescence, single concentration. shares compounds with SENP7 block. recombinant SENP7, Z-RLRGG-aminoluciferin luminescence, 40 min. inhibition, % at 12.5 µM. hit rate 69% among 6,200. AID 488917, 2010
Casp3 select: caspase-3 protease inhibitors, confirmation, selectivity assay for SENP inhibitor project, biochemical, single concentration; inhibition, % at 12.5 µM; hit rate 60% among 6,200; shares compounds with SENP7 block; purified caspase-3, Z-DEVD-aminoluciferin luminescence, 60 min;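 active means mean inhibition above about 50%, limit read from the data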;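 further: plate controls were enzyme with DMSO for no effect and wells without caspase-3 for full effect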
Target sequence (P42574 28-227 limits assumed): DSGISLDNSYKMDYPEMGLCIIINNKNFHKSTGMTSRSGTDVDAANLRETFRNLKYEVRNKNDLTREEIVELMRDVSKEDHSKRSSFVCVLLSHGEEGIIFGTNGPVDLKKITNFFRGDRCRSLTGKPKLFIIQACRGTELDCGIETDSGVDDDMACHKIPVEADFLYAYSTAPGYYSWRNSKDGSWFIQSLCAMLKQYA
Luc interf: interferes with luciferase luminescence in SENP counter-screen | shares compounds with SENP7 block | AID 488919 | inhibition, % at 12.5 µM | Pre-incubated SENP8/Z-RLRGG-aminoluciferin, luciferase luminescence interference | hit rate 39% among 6,200;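 active means mean inhibition above about 50% when retested at one dose, limit read from the data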;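 further: plate controls were DMSO wells with completed reaction for no effect and substrate without enzyme for full effect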
Starred values were filed as active, the others as inactive; i = inactive; · = not tested or not shown.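 How the source made its calls, unless noted: active means mean inhibition above about 50% in the one-dose retest (limit read from the data); inactive means the rest.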

SMILES	SENP7 block	SENP8 block-1	C8 TRAIL sens	SENP6 inh	SENP8 block-2	PPC-1+TRAIL kill	SENP8 conf	SENP6 conf	SENP7 confirm	Casp3 select	Luc interf
Cc1ccc(NC(=O)CCc2c(C)nn(-c3ccc(N4CCCCC4)nn3)c2C)cc1F	31	38	3	56*	-42	·	61*	53*	77*	38	10
CCOc1ccc(NC(=O)c2cc3ccccc3cc2OC)cc1	1	13	19	11	-7	·	·	·	·	·	·
O=C(CC(Nc1ccc(F)cc1)C(=O)O)c1ccccc1 (stereo not given)	74*	83*	60*	96*	-30	5	69*	82*	91*	83*	31
C[C@H](CO)N1C[C@H](C)[C@@H](CN(C)Cc2ccc3cccnc3c2)OCc2cnnn2CCCC1=O	·	·	-17	·	7	·	·	·	·	·	·
Clc1ccc2nc(N3CCCCC3)sc2c1	90*	88*	16	97*	33	6	78*	84*	89*	82*	46
COc1cccc(C(=O)/C=C/Nc2ccc(S(=O)(=O)Nc3ncccn3)cc2)c1	35	21	-7	63*	-386	8	4	5	-2	20	-5
c1ccc2c(c1)Nc1cc3ccccc3cc1S2	13	-4	-9	8	-181	10	·	·	·	·	·
CCC(=O)N1CCc2cc(S(=O)(=O)NCCC(=O)N3CCN(c4cccc(C)c4)C(C)C3)ccc21 (stereo not given)	-14	-11	22	-8	-22	·	·	·	·	·	·
Cc1ccsc1C(=O)OCC(=O)c1ccc(OC(F)F)cc1	97*	94*	-8	95*	15	·	69*	91*	102*	92*	29
Clc1c(-c2nnc3n2CCCCC3)sc2ccccc12	2	-2	7	4	14	15	·	·	·	·	·
OCCCCCNc1ncnc2ccccc12	9	-4	-3	-9	-138	12	·	·	·	·	·
CC(CN1CCOCC1)OC(=O)c1ccccc1Cl (stereo not given)	1	-7	-10	20	3	·	·	·	·	·	·
COCCNC(=O)C1(C)CCCN(C(=O)c2ccc(N(C)C)cc2)C1 (stereo not given)	·	·	-7	·	18	·	·	·	·	·	·
COCCn1c(C)cc(C(=O)CSc2nc3ccccc3s2)c1C	-8	21	25	54*	2	36	55*	47	80*	43	26
O=C(COC(=O)c1ccc([N+](=O)[O-])s1)Nc1cccc(S(=O)(=O)NC2=NCCCCC2)c1	37	61*	-9	65*	19	2	80*	87*	45	10	1
CC(C)CNC(=O)c1cccc(NC(=O)Cc2ccc(Cl)cc2)c1	9	8	4	7	14	19	·	·	·	·	·
CC1(C)OC(=O)C2=C(C[C@@H](CCc3ccccc3)O[C@H]2CCc2cccc(Cl)c2)O1	·	·	5	·	10	·	·	·	·	·	·
CCOC(=O)c1sc(NNC(=O)c2ccc(C)cc2)nc1C	-10	-4	-15	-18	5	5	·	·	·	·	·
Cc1csc(C(C#N)C(=O)c2cc3ccccc3o2)n1 (stereo not given)	14	54*	59*	59*	14	34	31	73*	86*	79*	46
COc1cccc(NC(=O)c2ncc(Cl)c(Cl)c2Cl)c1	90*	87*	1	70*	17	-7	49	89*	101*	91*	18
Cc1ccc(N=Nc2c(O)n(CN3CCOCC3)c3ccccc23)cc1	84*	78*	0	67*	6	6	33	88*	98*	63*	26
CCSc1cc(N2CCCC2)nc(-c2ccc(Cl)cc2)n1	9	9	2	8	-53	·	·	·	·	·	·
CCCn1c(/C=N/Nc2nc3ccccc3[nH]2)nc2ccccc21	·	·	26	·	-41	-2	·	·	·	·	·
CCOc1ccc(C(=O)NCCc2ccccc2)cc1	56*	52*	41	64*	14	43	59*	60*	82*	80*	34
COc1cccc(-c2cc3c(c4c2ccn4C)C2CCC3C2)c1 (stereo not given)	·	·	0	·	-360	·	·	·	·	·	·
SMILES	SENP7 block	SENP8 block-1	C8 TRAIL sens	SENP6 inh	SENP8 block-2	PPC-1+TRAIL kill	SENP8 conf	SENP6 conf	SENP7 confirm	Casp3 select	Luc interf
COc1ccc(NC(=O)Nc2ccc(N(C)C)cc2)cc1	77*	47	13	81*	17	18	24	70*	90*	85*	14
COc1ccc(C2=NS(=O)(=O)N(C)C(C(=O)Nc3ccc4c(c3)OCO4)=C2)cc1OC	2	7	1	1	20	·	·	·	·	·	·
CCOc1ccc2nc(NC(=O)c3ccoc3C)sc2c1	100*	98*	46	96*	-158	30	99*	100*	103*	99*	81*
O=C(O)C(Oc1ccc2cc(-c3ccc(Cl)cc3)c(=O)oc2c1)c1ccccc1 (stereo not given)	30	46	-14	77*	i	·	74*	75*	63*	44	14
Cc1ccc(-n2ncc(C(=O)NCC3CCN(C4CCCC4)C3)c2C2CCN(C(=O)OC(C)(C)C)CC2)cc1 (stereo not given)	-12	-7	7	-15	28	·	·	·	·	·	·
COc1cccc(C(=O)/C=C/Nc2cc(C)ccc2O)c1	101*	84*	55*	92*	-15	16	5	92*	99*	72*	87*
CCOC(=O)C(C#N)(Cc1cc(OC)cc(OC)c1)Cc1cc(OC)cc(OC)c1	-3	3	-35	5	9	·	·	·	·	·	·
c1ccc2c(C3=NNC(=NC4CC4)SC3)c[nH]c2c1	30	36	34	63*	-7	19	48	45	81*	80*	67*
COc1ccc(NC(=O)Cn2c(=O)cnc3ccccc32)cc1S(=O)(=O)N1CCCCC1	-6	-8	-9	-11	0	·	·	·	·	·	·
CCOc1ccc(CNc2nc3ccccc3n2C)cc1	69*	56*	38	84*	20	·	-3	59*	88*	86*	72*
CC1=C(C(=O)OCc2ccccc2)C(c2ccc(C)cc2)NC(=O)N1 (stereo not given)	·	·	15	·	10	·	·	·	·	·	·

Screening data: PubChem, Sanford-Burnham Center for Chemical Genomics
